Test results published in PubChem BioAssay (NCATS).
Several values for one entry are separate records, joined by “and”; a condition that tells them apart may be missing. Equal values may be shown once. Results filed as inconclusive are left out. Activity calls are given as the source filed them. Calls come from the whole dose curve; as a rule, active = well fitted cell-killing curve with a large enough effect; inconclusive = small, poorly fitted or top-dose-only effect; inactive = flat fitted curve, though single readings scatter.

Assay: Cellular viability qHTS for adrenocortical cancer (ACC) cell line NCI-H295R (AID 1963990); note: nearly all actives have a fitted effect of over 60% in size
Conditions: CellTiter-Glo ATP luminescence, 48 h; series mostly up to 46.1 µM; activity change, negative = viability loss: at the top concentration
Description: PI: Naris Nilubol, MD Surgical Oncology Program, National Cancer Institute (NCI) National Institute of Health (NIH), Bethesda, Maryland Adrenocortical cancer (ACC) is a rare malignancy with poor survival outcomes and few treatment options. Currently, mitotane is the only FDA-approved therapy for ACC. Although adjuvant radiation therapy is rarely utilized, it has the potential to improve survival in select cases. Through a quantitative high-throughput drug screen (qHTS), we identified auranofin (AF), a thioredoxin reductase (TXNRD) inhibitor, as a promising candidate drug. This study aims to evaluate whether AF can enhance the efficacy of radiation therapy in the treatment of ACC. Two human ACC cell lines, SW-13 and NCI-H295R, were screened using the National Center for Advancing Translational Sciences (NCATS) Pharmaceutical Collection (NPC) and the Mechanism Interrogation PlatE (MIPE) library (~4,991 compounds). CellTiter-Glo (Cat # G7570, Promega, Madison, WI) was utilized to measure cell viability. Described herein are the results of the corresponding viability assay.
PROTOCOL TABLE (as described by Inglese J, Shamu CE and Guy RK. 2007) SEQUENCE No. (e.g., 1, 2, 3, etc.); […] (e.g., Cells, Incubation, Reagent, etc.); VALUE; DESCRIPTION. 1; Cells; 5 uL; white, solid-bottom, 1536-well tissue-culture treated plates. 2; Time; overnight culture at 37C with 5% CO2. 3; Compounds and control; 23 nL; Kalypsis pin tool (Wako USA) equipped with a 1536-well pin head to transfer to the assay plates. 4; Time; 48 hours; 37C with 5% CO2. 5; Reagent; 4 uL; CellTiter-Glo luminescent substrate mix. 6; Time; 20 min at room temperature. 7; Detection; Luminescence; ViewLux plate reader NOTES (numbers refer to Sequence numbers above) 1. NCI-H295R cells were harvested from a T175 flask and resuspended in ITS-supplemented DMEM serum-free medium at a concentration of 300 000 cells/mL. Then 5 uL of resuspended cells were dispensed into each well of white, solid-bottom, 1536-well tissue-culture-treated plates using a multidrop combi dispenser. The plates were covered with stainless steel gasket lids. 2-3. The plates were cultured overnight at 37C with 5% CO2. Twenty-three nL of compounds (eight selected concentrations from the NPC / MIPE) or positive control (10 mM stock of bortezomib) in DMSO was transferred to each well of the assay plate using a pin tool (Kalypsys, San Diego, CA, USA). The final concentration of the compounds in the 5 uL assay volume ranged from 0.5 nM to 46 uM. 4-6. After 48 hours of incubation at 37C and 5% CO2, 4 uL of CellTilter-Glo luminescent substrate mix (Promega, Madison, WI, USA) was added to each well. Then the plates were incubated for 20 minutes at room temperature. 7. After incubation, luminescence was measured using a ViewLux plate reader (PerkinElmer, Waltham, MA, USA) with a clear filter was used to measure the number of metabolically competent cells. To determine compound activity in the qHTS assay, the titration-response data for each sample was plotted and modeled by a four-parameter logistic fit yielding IC50 and efficacy (maximal response) values. Raw plate reads for each titration point were normalized relative to positive control ([…], 100% inhibition) and DMSO-only wells (basal, 0%). REFERENCES: Inglese J, Shamu CE and Guy RK, Reporting data from high throughput screening of small molecule libraries, Nature Chemical Biology, 2007, 3(8): 438-441. doi.org/10.1038/nchembio0807-438.

Row | SMILES | Potency | activity change, negative = viability loss
1 | CCCCCCCCCCCCCCCCOP(=O)([O-])OCC[N+](C)(C)C | 23.1 µM (active) | –
2 | COc1cc(C(C)C)c(Oc2cnc(NC(CO)CO)nc2N)cc1I | – | -3.31% (inactive)
3 | C[C@@H]1C[C@H]2[C@@H]3CCC4=CC(=O)C=C[C@]4(C)[C@@]3(F)[C@@H](O)C[C@]2(C)[C@H]1C(=O)CO | – | 2.27% (inactive)
4 | COc1cc(C(N)=O)ccc1NC(=O)[C@@H]1N[C@@H](CC(C)(C)C)[C@@]2(C(=O)Nc3cc(Cl)ccc32)[C@H]1c1cccc(Cl)c1F | 11.2 µM (active) | –
5 | O=C(CS)Nc1ccccc1 | – | -28.9% (inactive)
6 | CC(=O)N1CCN(c2ccc(NC(=O)Cc3cnc(-c4ccnc(F)c4)c(C)c3)nc2)CC1 | – | -6.74% (inactive)
7 | CC(=O)Oc1c(C)c(C)c2c(c1C)CC[C@@](C)(CCC[C@H](C)CCC[C@H](C)CCCC(C)C)O2 | – | -3.81% (inactive)
8 | N#Cc1c(C2CCNCC2)cc(-c2c(O)cccc2OCC2CC2)nc1N | 11.2 µM (active) | –
9 | O=C1c2ccccc2C(=O)C1c1ccc(Br)cc1 | – | -2.62% (inactive)
10 | CC(C)n1nc(-c2cc3cc(O)ccc3[nH]2)c2c(N)ncnc21 | 2.31 µM (active) and 10 µM (active) | –
11 | NCCCNCCSP(=O)(O)O | – | 0.548% [at 9.17 µM] (inactive)
12 | C=CC(=O)N1CC/C(=C\c2ccc(F)c([N+](=O)[O-])c2)C(=O)/C(=C/c2ccc(F)c([N+](=O)[O-])c2)C1 | 0.316 µM (active) | –
13 | Cn1cc(C[C@@H](N)C(=O)O)c2ccccc21 | – | -13.9% [at 9.17 µM] (inactive)
14 | Clc1ccc2nsnc2c1NC1=NCCN1 | inactive | –
15 | CCN(CC)CCOc1ccc(/C(=C(\Cl)c2ccccc2)c2ccccc2)cc1 | 7.31 µM (active) | –
16 | CC(C)c1cc(C(=O)N2Cc3ccc(CN4CCN(C)CC4)cc3C2)c(O)cc1O | 0.631 µM (active) | –
17 | C[C@]12C=CC(=O)C=C1[C@@H](F)C[C@@H]1[C@@H]2[C@@H](O)C[C@@]2(C)[C@H]1CC[C@]2(O)C(=O)CO | – | -0.767% (inactive)
18 | Nc1ccn([C@@H]2O[C@H](CO)[C@@H](O)C2O)c(=O)n1 (stereo not given in full) | – | -16.6% (inactive)
19 | COc1ccc(-c2cc(=O)c3c(O)cc(O)cc3o2)cc1O | – | -16.1% (inactive)
20 | Oc1c(I)cc(I)c2cccnc12 | 3.66 µM (active) | –

Row | SMILES | Potency | activity change, negative = viability loss
21 | COCCCc1sc(-c2ccccc2)nc1C(=O)Nc1ccccc1-c1nc2cc(CN3CCCC3)cnc2s1 | – | -20.8% [at 20 µM] (inactive)
22 | CCOc1cc(OCC)c(C(=O)CCC(=O)O)cc1OCC | – | 1.29% (inactive)
23 | CC(=O)Nc1nc(C)c(-c2ccc(Cl)c(S(=O)(=O)NCCO)c2)s1 | 25.1 µM (active) | –
24 | O=C(c1cc(O)c(O)c(O)c1)c1ccc(O)c(O)c1O | – | -29.2% (inactive)
25 | Oc1ccc(CCNCCCCCCNCCc2ccccc2)cc1O | 16.4 µM (active) | –
26 | C[C@H](CN(C)C)Oc1nc(Nc2cc3cccc(Cl)c3cn2)cnc1C#N | 2.24 µM (active) | –
27 | CC1(C)O[C@@H]2C[C@H]3[C@@H]4CCC5=CC(=O)C=C[C@]5(C)[C@H]4[C@@H](O)C[C@]3(C)[C@]2(C(=O)CO)O1 | – | -3.59% (inactive)
28 | C[C@@H](Oc1cc(-c2cnn(C3CCNCC3)c2)cnc1N)c1c(Cl)ccc(F)c1Cl | 3.16 µM (active) | –
29 | COc1ccc(CNC(=O)Nc2ncc([N+](=O)[O-])s2)cc1 | 28.2 µM (active) | –
30 | Cc1ccc2nc(NC(=O)CSc3nc4c(c(=O)n3-c3ccccc3)SCC4)sc2c1 | – | 3.72% (inactive)
31 | O=C(O)CCCC[C@@H]1SC[C@@H]2NC(=O)N[C@@H]21 | – | -23.2% (inactive)
32 | CC(C)[C@H](C(=O)Nc1ccc(C(=O)NO)cc1)c1ccccc1 | 1.26 µM (active) | –
33 | O=C(c1ccco1)N1CCNCC1 | – | 6.84% (inactive)
34 | CCNC(=O)CCC/C=C\C[C@@H]1[C@@H](/C=C/C(O)CCc2ccccc2)[C@@H](O)C[C@@H]1O (stereo not given in full) | – | 4.25% (inactive)
35 | CCCCCCCCCCCCCC(=O)OC(C)C | – | 3.2% (inactive)
36 | COc1ccc(C2C(=O)c3ccccc3C2=O)cc1 | – | -3.75% (inactive)
37 | CC(=O)OCC(=O)[C@@]1(OC(C)=O)[C@@H](C)C[C@H]2[C@@H]3C[C@H](F)C4=CC(=O)C=C[C@]4(C)[C@@]3(F)[C@@H](O)C[C@@]21C | – | -5.55% (inactive)
38 | C[C@H]1NCc2cc(-c3ccc4c(=O)c(C(=O)O)cn(C5CC5)c4c3OC(F)F)ccc21 | – | -2.76% [at 20 µM] (inactive)
39 | CC(C)[C@H]1C(=O)N[C@@H](CCCN=C(N)N)C(=O)NCC(=O)N[C@@H](CC(=O)O)C(=O)N[C@H](Cc2ccccc2)C(=O)N1C | – | -12.1% [at 20 µM] (inactive)
40 | NS(=O)(=O)c1cc2c(cc1Cl)NCNS2(=O)=O | inactive | –
